Sampled rows, rich in hits. Any-hit rate of the full collection: about 4.5%.
PrP UTR inh – inhibition of PrP 5' UTR reporter expression. cell-based PrP 5' UTR mRNA reporter, plate reader. inhibition, % (test concentration not listed). 340,000 compounds, 0.35% hits; in the data active = inhibition above about 52%; also: 0 = median of the neutral control wells
Mtb FBA inh – Mtb FBA enzyme inhibitors, primary screen, biochemical, fluorescence, strain H37Rv | Fructose-bisphosphate aldolase (Mycobacterium tuberculosis (strain ATCC 25618 / H37Rv)), … | purified M. tuberculosis FBA, fluorescence read-out | inhibition, % at 1 µM | 360,000 compounds, 2.3% hits | AID 588726, 2011; in the data active = inhibition above about 27%;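 also: 0% = vehicle and 100% = reference inhibitor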
Target sequence (P9WQA3 whole entry, looked up): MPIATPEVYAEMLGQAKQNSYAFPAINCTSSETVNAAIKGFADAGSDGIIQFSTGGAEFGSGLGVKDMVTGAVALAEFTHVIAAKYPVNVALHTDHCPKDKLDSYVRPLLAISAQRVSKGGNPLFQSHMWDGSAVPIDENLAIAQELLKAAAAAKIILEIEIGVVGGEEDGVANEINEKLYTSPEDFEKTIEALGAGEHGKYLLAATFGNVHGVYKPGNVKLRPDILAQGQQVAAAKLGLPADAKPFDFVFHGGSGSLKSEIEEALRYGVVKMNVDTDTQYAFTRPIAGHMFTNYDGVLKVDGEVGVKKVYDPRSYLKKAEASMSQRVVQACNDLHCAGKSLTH
BJeLR viability – MLPCN primary cell-based screen for lethality selective to Ras in HRASV12 cells; BJeLR (HRASV12) viability, CellTiter-Glo ATP luminescence, 48 h; inhibition, % (concentration not given with the values); 300,000 compounds, 0.17% hits; in the data active = inhibition above about 50%
PfHsp40 rescue – rescue of yeast from PfHsp40 toxicity, primary screen, S. cerevisiae, ATP luminescence; S. cerevisiae expressing PfHsp40, growth rescue; growth rescue, % at 12.5 µM; 340,000 compounds, 0.68% hits; AID 504582, 2011; in the data active = growth rescue above about 28%, passing the limit was not always enough;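 also: yeast W303a lacking pdr1 and pdr3 grown in galactose medium; growth measured after three days at 30 °C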
PrPC surface inh – inhibitors of human cell surface prion protein PrPC, primary screen, cell-based, TR-FRET. AID 720596, 2013. 370,000 compounds, 0.43% hits. TR-FRET read-out. inhibition, % at 13.8 µM; in the data active = inhibition above about 24%; also: 0% = median of the test wells and 100% = reference compound wells
GDH-TPI counter – GDH-TPI coupling enzyme inhibitors, primary screen, artefact control for M. tuberculosis FBA inhibitor project, biochemical, absorbance, full deck; inhibition, % at 4.8 µM; GDH-TPI coupled enzyme counterscreen, NADH absorbance; 360,000 compounds, 1.2% hits; in the data active = inhibition above about 30%;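 also: 0% = DMSO wells and 100% = wells lacking the enzyme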
An asterisk follows results filed as active; ? = inconclusive; . = not tested or not shown; + = active, no number.

SMILES | PrP UTR inh | Mtb FBA inh | BJeLR viability | PfHsp40 rescue | PrPC surface inh | GDH-TPI counter
CN(C)c1ccc(/C=N/n2c(C3CCCCC3)n[nH]c2=S)cc1 | -5.1 | 0.8 | 12.8 | . | -3.9 | 35.7*
O=C(c1ccccc1F)N1CCN(S(=O)(=O)c2ccc3ccccc3c2)CC1 | -7.5 | -0.8 | -10.5 | 30.4* | 7.9 | 8.6
COC(=O)C1CN(Cc2cn(Cc3ccc(F)cc3)nn2)CCS(=O)(=O)N1Cc1ccc(C)cc1 (centres undefined) | . | . | . | . | -5.6 | .
CC(=O)c1ccc(N2CCCCCC2)c(F)c1 | -61.9 | -5.9 | 8.8 | -1.4 | 4.5 | 34.3*
COc1ccc(CC2S/C(=N/N=C/c3ccccc3O)NC2=O)cc1 (centres undefined) | -29.9 | -0.4 | 4.8 | -0.3 | -0.6 | 36.7*
CC(O)/C=C/C1OC(=O)CC1Nc1ccc(C=O)cc1 (centres undefined) | -16.6 | 0.0 | -0.1 | 1.0 | 2.0 | 34.3*
O=c1c2cc(Cl)ccc2nc(-c2ccccc2)n1O | -26.1 | 3.5 | -1.9 | 195.0* | 7.8 | 5.0
COc1cc(-c2cc[n+](C)cc2)ccc1O | -29.4 | -5.9 | -8.0 | 67.4* | -17.7 | 10.6
Cc1ccccc1NC(=O)C1CCCN(S(=O)(=O)c2c(C)noc2C)C1 (centres undefined) | -2.1 | -6.5 | -2.1 | -0.1 | 6.2 | 11.2
O=C(CNC(=O)c1ccco1)N/N=C/c1ccc(O)cc1O | -13.7 | 1.7 | -11.6 | 0.7 | 4.0 | 16.0
O=C(CCl)Nc1cccc(-c2cnc3ccccc3n2)c1 | -45.3 | 4.0 | 12.7 | 2.2 | -14.9 | 11.3
CC(=O)Nc1ccc2nc(NC(=O)c3ccco3)sc2c1 | -40.0 | -1.2 | 6.9 | 0.4 | 3.2 | 32.3*
S=C(Nc1ccccc1)Nc1nccs1 | -36.6 | -0.3 | 3.1 | 0.9 | 11.2 | 20.0
CCCCNC(=O)c1ccc(Cc2cn(C)c3ccccc23)nc1 | . | 1.2 | . | . | -10.9 | 9.3
Cc1ccc(NC(=O)OC2CCC23CCCCC3)cc1 (centres undefined) | . | . | . | . | 5.2 | .
COC(=O)[C@]12C[C@H](CC(=O)NCCCCc3ccccc3)C(=O)N(Cc3cccc4ccccc34)C1=C[C@H](COCc1ccccc1)O[C@@H]2C | . | . | . | . | -1.6 | .
O=C(O)c1cccc(Cn2c(Cl)c(/C=N/NC(=O)c3ccco3)sc2=O)c1 | -22.1 | -1.7 | 1.1 | -0.4 | 0.9 | 46.5*
CCCCCCCCCCCC(=O)c1c(O)cccc1O | -2.0 | 4.2 | 1.6 | 165.0* | 6.8 | 14.7
CN(C)S(=O)(=O)c1cccc(-c2cn3cccnc3n2)c1 | -14.9 | 173.0* | -1.6 | ? | -3.7 | 6.1
O=C(COc1ccc2ccc(=O)oc2c1)NC1CCS(=O)(=O)C1 (centres undefined) | . | 21.3 | . | . | -4.1 | 18.6
COc1ccc(-c2ccc(C(=O)NCC3CCOCC3)c3occc23)c(C)c1 | . | 131.9* | . | . | 10.5 | -4.4
COc1cc(/C=C2\NC(=S)NC2=O)ccc1OCc1cccc(C(=O)O)c1 | -15.4 | 2.3 | -1.0 | -2.1 | -27.4 | 32.2*
COc1cccc(/C=N/Nc2ccccc2C(=O)O)c1O | -42.8 | -0.3 | -7.4 | -0.1 | -1.4 | 5.9
O=C1CCC/C1=C/Nc1ccc(Cl)cc1 | -5.5 | -2.0 | -1.7 | 1.6 | -0.5 | 31.7*
CCc1cc(=O)oc2c(C)c(O)c(CN(C)C)cc12 | -5.4 | + | -10.9 | -0.1 | -0.1 | 32.1*
SMILES | PrP UTR inh | Mtb FBA inh | BJeLR viability | PfHsp40 rescue | PrPC surface inh | GDH-TPI counter
CCN(C(=O)c1ccc(S(=O)(=O)N2CCOCC2)cc1)C1CCS(=O)(=O)C1 (centres undefined) | -15.0 | 0.5 | -2.0 | -0.5 | 4.1 | 3.9
CC(C)n1c(=O)c(C=Nc2ccc(S(N)(=O)=O)cc2)c(O)n(Cc2ccco2)c1=O | 0.5 | -2.1 | -9.5 | -0.5 | -2.3 | 32.3*
Cc1ccc2c(c1)sc(=NC(=O)C1CC1)n2C | -47.7 | -3.5 | -0.2 | -0.4 | -7.9 | 11.1
Cc1cccn2c(=O)c3cc(C(=O)NC4CCCC4)c(=N)n(CC4CCCO4)c3nc12 (centres undefined) | -27.1 | + | 2.0 | -0.2 | -31.9 | 8.1
COc1ccccc1C1CC(c2cccs2)=Nc2ccccc2S1 (centres undefined) | -29.0 | -1.1 | 5.8 | 1.6 | -8.8 | 6.2
Cc1cc(N2CCC(C)CC2)nc(-c2ccccc2O)n1 | -3.4 | 7.1 | 8.8 | 4.4 | -5.8 | 37.7*
CCOC(=O)[C@]12CCCCC/C=C\1N(CCc1ccc(Cl)cc1)C(=O)[C@H]2CC(=O)NCCCOC | . | . | . | . | 3.4 | .
CCOC(=O)c1ccc(NC(=O)Nc2ccc(Cl)cn2)cc1 | -26.6 | -4.2 | 9.6 | -1.4 | 0.0 | 1.9
Cc1cc(C)cc(OC(C)CCN2CCC(C(O)(c3ccccc3)c3ccccc3)CC2)c1 (centres undefined) | . | . | . | . | -2.3 | .
Cc1ccc(/C=C(\C#N)C(=O)NC(C)c2ccccc2)o1 (centres undefined) | -28.5 | 0.6 | 1.1 | -1.2 | -1.2 | 33.0*
COc1ccc(OCC(=O)N/N=C(\C)CC(=O)Nc2ccc(OC)cc2[N+](=O)[O-])cc1 | -14.7 | -2.8 | -0.2 | -0.6 | 5.5 | 3.3
Cc1c(/C=N/NC(=O)COc2ccccc2[N+](=O)[O-])c2ccccc2n1C | -32.8 | -4.1 | 1.0 | -0.6 | -0.2 | 34.2*
CCOC(=O)c1c(N)n(C2CC(C)(C)NC(C)(C)C2)c2nc3ccccc3nc12 | 12.6 | 154.5* | -0.3 | 1.3 | . | 22.8
COc1ccc(-c2cc(C(=O)N3CCOCC3)c3cc(C)ccc3n2)cc1 | -2.8 | 157.3* | -3.7 | 3.9 | -7.4 | 14.5
Cc1ccccc1N/N=C/c1sc(=O)n(Cc2cccc(C(=O)O)c2)c1Cl | -10.5 | -2.4 | -1.1 | 0.3 | 0.3 | 38.7*
COc1ccc2c(c1)OC[C@H]1[C@H]2N2C(=O)c3cc(OC)c(OC)cc3NC(=O)[C@@]2(C)[C@H]1c1ccccc1 | -88.8 | -1.0 | . | 43.7* | -1.9 | 8.5
O=C(N/N=C/c1ccccn1)c1ccc(Cl)cc1 | -31.8 | 1.1 | 20.2 | 0.2 | 14.0 | -3.5
Cc1cc(Nc2ccc(C(=O)O)cc2)n2nc(C)nc2n1 | -10.3 | -3.3 | -4.3 | 1.1 | -6.5 | 2.0
COc1ccc(C=Nn2c(-c3ccccc3F)n[nH]c2=S)cc1OCc1ccccc1 | . | . | . | . | 6.0 | .
COc1cc(/C=N/NC(=O)c2ccc([N+](=O)[O-])cc2Cl)cc(Br)c1O | -1.4 | -4.8 | -34.2 | -0.2 | -4.9 | 42.1*
C#CCN1CC(N2CCN(CCO)CC2)CS1(=O)=O (centres undefined) | . | . | . | . | -5.9 | .
COCC(=O)N1[C@H](CO)[C@@H](c2ccc(-c3cccnc3)cc2)[C@H]1CN(C)S(=O)(=O)c1ccccc1[N+](=O)[O-] | . | . | . | . | 11.3 | .
